PubChem BioAssay (NCI)
The panel holds about 79,000 compounds, 15% with a hit somewhere; the sample as a whole holds those more often. Active and inactive are the calls of the source. Rule as the data show it: active = growth inhibition above about 70%; inactive = the rest.

What was measured:
[1] = NCI Yeast Anticancer Drug Screen. Data for the rad50 strain (AID 155);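 also: 0% = growth of vehicle-only cultures of the same strain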; settings: S. cerevisiae rad50 strain growth inhibition; at 50.0 µM; hits give high values
How it was run: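 A DNA repair-deficient yeast mutant serves as the test organism; compound-induced growth inhibition is calculated against vehicle-treated cells.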

[2] = NCI Yeast Anticancer Drug Screen. Data for the mec2-1 strain (AID 157); settings: S. cerevisiae mec2-1 strain, at 50.0 µM, hits give high values
How it was run: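 Using mec2-1 yeast: add compound, measure growth, express inhibition versus vehicle-treated cultures.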

[3] = NCI Yeast Anticancer Drug Screen. Data for the sgs1 mgt1 strain (AID 161);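 also: 0% = growth of cultures given vehicle only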; settings: S. cerevisiae sgs1 mgt1 strain, at 50.0 µM, hits give high values
How it was run: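 Compounds are added to genetically altered yeast, and growth is compared with cultures given vehicle alone to give percent inhibition.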

[4] = NCI Yeast Anticancer Drug Screen. Data for the cln2 rad14 strain (AID 165);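 also: 0% = growth equal to vehicle treated cultures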; settings: S. cerevisiae cln2 rad14 strain, at 50.0 µM, hits give high values
How it was run: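 Yeast strain cln2 rad14, bearing defects in cell cycle control and DNA repair, serves as the test system; values reflect growth inhibition compared with vehicle.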

[5] = NCI Yeast Anticancer Drug Screen. Data for the bub3 strain (AID 167); settings: S. cerevisiae bub3 mutant strain, at 50.0 µM, hits give high values
How it was run: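 Inhibition values come from growth of compound-treated mutant yeast normalised to vehicle-treated controls.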

[6] = NCI Yeast Anticancer Drug Screen. Data for the mlh1 rad18 strain (AID 175); settings: S. cerevisiae mlh1 rad18 strain growth inhibition; at 50.0 µM; hits give high values
How it was run: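 Steps: expose repair-defective yeast to compound; measure growth; express inhibition against vehicle-treated controls.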

Measured: growth inhibition

COC(=O)CC(NC(=O)OCc1ccccc1)C(=O)NC(COC(C)=O)C(=O)NCC(=O)OCc1ccccc1 (stereo unspecified)
inactive: [1] 28.4% | [2] 10.4% | [3] 10.3% | [4] 15.6% | [5] 3.2% | [6] 16.4%

CCCCCCCCCCCCCCCCCC[N+](CCCC)(CCCC)CCCCCCCCCCCCCCCCCC (tested in a mixture with another compound)
inactive: [1] 3.45% | [2] 7.25% | [3] 1.7% | [4] -10% | [5] 1.5% | [6] 4.3%

O=C(Nc1ccc(Cl)cc1)c1cc2c(cc1Cl)Sc1nccn1S2(=O)=O
inactive: [1] -4.85% | [2] -11.7% | [3] -1.65% | [4] -25.4% | [5] 2.35% | [6] 16.9%

COC(=O)c1ccc(Cl)cc1OCC(=O)Nc1ccccc1
inactive: [1] -29.1% | [2] -0.55% | [3] -12.2% | [4] -27.7% | [5] -4.6% | [6] -3.65%

CC1(C)OB(O)OC1(C)C
inactive: [1] -10.4% | [2] 12.7% | [3] -35.2% | [4] 14.6% | [5] -0.9% | [6] -9.7%

COC(=O)c1ccc(/C=C(\c2ccc([N+](=O)[O-])o2)S(=O)(=O)c2ccc(NC(C)=O)cc2)o1
inactive: [2] 66% | [5] 34.8%
active: [1] 84.7% | [3] 90.8% | [4] 71.7% | [6] 88.5%

CC1CCC2C(C(=O)O[C@H]3C4CCO[C@@H](OC5OC(CO)C(O)C(O)C5O)C4[C@@]4(CO)O[C@@H]34)=CO[C@@H](OC3OC(CO)C(O)C(O)C3O)C12 (stereo partly specified)
inactive: [1] 16.4% | [2] -9.6% | [3] 5.9% | [4] 22.2% | [5] 22.6% | [6] 19.6%

CC(C)(O)C(F)(F)F
inactive: [1] 13.8% | [2] -5.85% | [3] 27.1% | [4] 12.2% | [5] -3.4% | [6] 25.5%

C[n+]1c(-c2ccc(Cl)c(Cl)c2)c2cc(N)ccc2c2ccccc21
inactive: [1] 14.9% | [2] -22.6% | [3] 30.6% | [4] 3.9% | [5] 7.2% | [6] 14.4%

Cc1ccccc1C1CCCCC1OS(C)(=O)=O (stereo unspecified)
inactive: [1] -6.3% | [2] -1.35% | [3] -15.2% | [4] -7.6% | [5] 7.1% | [6] -11.1%

CSc1ccc(NC(=S)SCc2ccc3c(c2)OCO3)cc1Cl
active: [1] 95.7% | [2] 98.6% | [3] 98% | [4] 84.3% | [5] 97.5% | [6] 97.2%

O=C1CC(C(F)(F)F)(C(F)(F)F)O1
inactive: [1] 11.3% | [2] 19.4% | [3] -8.75% | [4] -58.2% | [5] 13.6% | [6] -19%

CCC1C(=O)N(C)c2ccccc21 (stereo unspecified)
inactive: [1] -2.15% | [2] -9.6% | [3] -10.1% | [4] 1.55% | [5] -19.3% | [6] 13.2%

O=C(O)COc1cccc([N+](=O)[O-])c1
inactive: [1] 3% | [2] -10.3% | [3] -9.9% | [4] -62.5% | [5] -5% | [6] -17.4%

COc1cccc(NC(=O)CC(=O)N2N=C(N(CCC#N)c3ccc(Cl)cc3)CC2c2ccccc2)c1 (stereo unspecified)
inactive: [1] 19.1% | [2] -4.2% | [3] 19.1% | [4] 8.9% | [5] -0.15% | [6] -0.75%

CCOc1cc[n+](C)c2ccc(C)cc12
inactive: [1] 13.6% | [2] 12.8% | [3] 11.3% | [4] 16.3% | [5] 21.5% | [6] 26.7%

Cc1cc([N+](=O)[O-])c(NCCOC(=O)c2ccc([N+](=O)[O-])cc2)c([N+](=O)[O-])c1
inactive: [1] -24.1% | [2] -6.55% | [3] -10.9% | [4] -69.2% | [5] 2.8% | [6] -10.7%

COc1ccc(NC(=O)CC(O)c2cccc(N)c2)cc1 (stereo unspecified)
inactive: [1] 22.3% | [2] -26.4% | [3] 26.3% | [4] 7.1% | [5] 25.1% | [6] 12.5%

C=CC1(c2ccc(Cl)c(Cl)c2)OCCO1
inactive: [1] -11.3% | [2] 15.8% | [3] 15% | [4] -6.5% | [5] 9.55% | [6] 25.4%

CC(C(N)=O)N1C(=O)C2C3CCC(O3)C2C1=O (stereo unspecified)
inactive: [1] -7.65% | [2] -6.65% | [3] -16.1% | [4] -44.8% | [5] -1.8% | [6] 3.1%

NC(=S)Nc1ccccc1-c1ccccc1
inactive: [1] 36.2% | [2] 13.8% | [3] 25% | [4] -6.9% | [5] 32.5% | [6] 33.2%

CC1(C)OC2CC3COC(=O)C3CC2O1 (stereo unspecified)
inactive: [1] 9.35% | [2] -4.85% | [3] -8.45% | [4] 1.6% | [5] 30.2% | [6] 17.9%

Cc1ccc(C)c(NC(=O)C(=O)C(C#N)c2c(Cl)cccc2Cl)c1 (stereo unspecified)
inactive: [1] -23.2% | [2] 16.5% | [3] 44.5% | [4] -24.4% | [5] 6.35% | [6] 28.9%

CC(=O)Nc1cc(Cl)ccc1SC1OC(COC(C)=O)C(OC(C)=O)C(OC(C)=O)C1OC(C)=O (stereo unspecified)
inactive: [1] -10.6% | [2] -7.15% | [3] 17.9% | [4] -44.2% | [5] 4.6% | [6] -2.8%

Cc1cc(=O)c2cc(Cc3ccc(N)cc3)ccc2[nH]1
inactive: [1] 8.35% | [2] -16.7% | [3] -8% | [4] 3.05% | [5] -3.45% | [6] 0.65%

COc1ccc(CCc2ccc(Cl)cc2)cc1
inactive: [1] 6.35% | [2] 6.3% | [3] -5.9% | [4] 15.5% | [5] -17.6% | [6] -4.5%

CCCCC(O)(CC)CC
inactive: [1] 3.3% | [2] -23.9% | [3] -3.6% | [4] 5.5% | [5] -16.4% | [6] 15.2%

CC1OC(c2ccc3c(c2O)C(=O)C2=C(C3=O)C3(O)C(=O)CC(C)(O)CC3(O)C=C2)CC(O)C1O (stereo unspecified)
inactive: [1] -19.2% | [2] -23.1% | [3] -19.4% | [4] -8.1% | [5] -21.8% | [6] -5.5%

CC(=O)Nc1cccc(S(=O)(=O)c2cccc(NC(C)=O)c2)c1
inactive: [1] -9.8% | [2] -10.1% | [3] -7.55% | [4] -66.5% | [5] 8.1% | [6] -10.3%

OCCCCN(CCO)CCCCO
inactive: [1] -2.75% | [2] -7.25% | [3] -1.5% | [4] -12.4% | [5] 13.9% | [6] -3.5%

Brc1ccc(C2NC(c3ccccc3)c3c(ccc4ccccc34)O2)cc1 (stereo unspecified)
inactive: [4] 61.2% | [5] 52.3%
active: [1] 90% | [2] 77.7% | [3] 90.9% | [6] 86.4%

COC(=O)C1(C2CCCCCCC2=O)NC(=S)NC(=O)C1C#N (stereo unspecified)
inactive: [1] 4.35% | [2] -18.8% | [3] -28.1% | [4] 11.2% | [5] -24.9% | [6] -4.05%

C/C=C\C=C\C(=O)O
inactive: [1] -30.4% | [2] -17% | [3] -38.3% | [4] 4.3% | [5] -19.8% | [6] -31.9%

CCOC(=O)/C(C#N)=C/c1c[nH]c2ccccc12
inactive: [1] 19.6% | [2] 6.05% | [3] 3.5% | [4] 23.8% | [5] 19.3% | [6] 31.4%

NC1=NOC(=O)C1c1ccccc1 (stereo unspecified)
inactive: [1] -19.1% | [2] -45.3% | [3] -10.2% | [4] 2.55% | [5] -9.5% | [6] -19.8%

Oc1ccc(Br)cc1C1Nc2ccccc2S1 (stereo unspecified)
inactive: [1] 0.65% | [2] 6.15% | [3] 0.4% | [4] -28.3% | [5] 5.15% | [6] -1.85%
